This is a sample that favours compounds with a hit; in the whole collection about 2.2% have one here.
Mito fusion act: blocks mitochondrial division or promotes mitochondrial fusion; 320,000 tested, 0.23% active; AID 485298; Potency, µM (doses to about 46.1 µM), inactives show top-dose growth rescue (activation), most hits filed as activators; S. cerevisiae fusion-defective mutant growth rescue, CellTiterGlo 48 h; further: % of control where 0% means no effect; nearly all actives have a fitted effect of over 45% in size
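Read-out: ATP-based luminescence (CellTiterGlo, 10 min ambient) reporting growth of fusion-defective ts yeast after 48 hours at 37C on glycerol/ethanol YPEG medium in the presence of compound.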
TDP-43 yeast inh: TDP-43 toxicity inhibition in yeast; TDP-43 expressing yeast growth rescue, BacTiter-Glo, 24 h; Potency, µM (highest dose often 46.1 µM), inactives show at the highest dose growth rescue (activation), actives largely listed as activators; 410,000 tested, 1.8% active; further: % of control where 0% means no effect; nearly all actives have a fitted effect of over 50% in size
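Cell-based yeast growth screen: TDP-43 expression induced in galactose, inoculum OD600=0.02 after raffinose pregrowth to mid-log. Read-out BacTiter-Glo luminescence at 24 hr, 30 deg C; inhibition of toxicity seen as signal increase.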
Abeta rescue: A-beta toxicity reversal in yeast. 410,000 tested, 0.063% active. Potency, µM (titrated, usually from 46.1 µM), hits mostly activators. yeast expressing A-beta42, growth rescue, OD600, 48 h; response scale: 0% DMSO, 100% iron-clioquinol control; further: nearly all actives have a fitted effect of over 55% in size
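Growth rescue measured by 600 nm absorbance after 48 h yeast culture at 30 C with compound. Values normalized between DMSO and an equimolar ferric chloride plus clioquinol control.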
FUS yeast rescue: rescues growth of FUS-expressing yeast; 390,000 tested, 0.24% active; S. cerevisiae FUS-expressing, growth rescue, OD600, 24 h; Potency, µM (series often up to 76.6 µM), actives largely listed as activators;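 further: plate controls were DMSO vehicle for no effect and reference control for full effect; nearly all actives have a fitted effect of over 55% in size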
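FUS-expressing yeast, raffinose-pregrown, induced in 2% galactose minimal medium at OD 0.005; compounds in a dilution series, 24hr at 30C. Growth restoration read as absorbance at 600 nm. CP55940 positive control, DMSO negative.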
aSyn rescue: rescues yeast growth from alpha-synuclein toxicity | Potency, µM (doses to about 46.1 µM), for the others: top-dose growth rescue (activation), hits mostly activators | Yeast expressing alpha-synuclein, growth rescue, BacTiter-Glo, 24 h | 370,000 tested, 0.14% active | AID 652106; further: % of control where 0% means no effect; nearly all actives have a fitted effect of over 65% in size
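Rescue of yeast growth: cells expressing toxic alpha-synuclein, induced in galactose at OD600 0.02, incubated with compound 24 h at 30 C. ATP luminescence quantified growth; inhibitors of toxicity appear as activators.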
An asterisk follows results filed as active; i = inactive; ? = inconclusive; . = no result shown; ! = not active in a repeat; [ ] = dose if it differs, or a comment. The call rests on the fitted dose curve; in most records, active means well fitted curve in the direction sought with a large enough effect; inconclusive means small, poorly fitted or top-dose-only effect, or another doubt; inactive means no such curve, though single readings can be large; an effect the other way counts as inactive or inconclusive. Potency means the concentration at half of the fitted maximal effect.

SMILES	Mito fusion act	TDP-43 yeast inh	Abeta rescue	FUS yeast rescue	aSyn rescue
Cc1ccc(C(=O)N/C(=C/c2cn(-c3ccccc3)nc2-c2ccccc2)C(=O)O)cc1	4%	10%	i	i	-1%
Cc1cc(C)c2nc(Cl)c(CN(Cc3ccco3)C(=O)Nc3ccccc3C)cc2c1	7.1µM*	-10%	i	i	2%
C[C@@H]1CN([C@H](C)CO)C(=O)CCCn2nncc2CO[C@@H]1CN(C)S(=O)(=O)c1ccccc1F	.	16µM*	i	i	-4%
CCOc1ccc(/C=C/c2ccc3ccccc3[n+]2C)cc1OCC	.	.	.	.	-2%
COc1ccc(S(=O)(=O)N2CCN(Cc3nc4ccc(C)cc4o3)CC2)cc1	.	18µM*	i	i	.
COC(=O)C1=C(C)N(Cc2ccccc2)C(=S)N[C@H]1c1ccc(Br)cc1	?	16µM*	i	?	4%
CCOc1ccc(-c2noc(-c3ccncc3)n2)cc1OCC	5%	0%	i	i	-1%
COc1ccc2c(c1)CC/C(=C/c1ccncc1)C2=O	6%	1%	i	i	-2%
Cc1ccc2nc(NC(=O)CCn3c(=O)sc4ccccc43)sc2c1	?	20µM*	i	i	-5%
Cc1ccc(-c2nc3cnccn3c2Nc2ccccc2)o1	-1%	35µM*	i	i	20µM*
O=C(CCCN1C(=O)c2ccccc2C1=O)NCCc1ccc(OC(F)F)cc1	16%	13µM*	?	i	-9%
COc1ccc([C@H]2CC(=O)C=C(c3cccc(C(C)C)c3)C2)cc1	15%	12%	i	i	-4%
CCn1cc(S(=O)(=O)c2cccc(C)c2)c(=O)c2cc(F)c(N3CCCCC3C)cc21 (configuration not stated)	.	?	i	i	.
O=S1(=O)CCOC[C@H](Cc2ccccc2)N1Cc1ccc(Cl)cc1	.	16µM*	i	i	18%
Cn1cc(CCC(=O)NCc2cccc(Cl)c2)c2ccccc21	32µM*	?	i	i	8%
C=Cc1ccc(Cn2c(C(=O)O)c(CNCc3ccccc3)c3ccc(OC)cc32)cc1	.	-5%	i	?	.
CCCCNc1c(-c2ccc(OC)c(SC3CCCCC3)c2)nc2cnccn12	3%	-23%	i	32µM*	-44%
CC(C)(C)S(=O)N1Cc2cc(C(=O)NCc3ccc(Oc4ccccc4)cc3)nc(-c3cccc(-c4cc5ccccc5o4)c3)c2[C@H]1CCO (some centres not stated)	.	28%	i	?	-27%
Cc1ccccc1NC1=CC(=O)CC(C)(C)C1	1%	-15%	i	i	-2%
COc1ccc(NC(=S)N2CCC3CC2c2c(Cl)cccc23)c(OC)c1 (configuration not stated)	.	14µM*	i	i	2%
COc1ccccc1C(=O)NCCSCc1c(F)cccc1Cl	5%	19%	i	i	2%
O=C(/C=C/c1ccco1)NC(=S)Nc1ccccc1N1CCCC1	-8%	22µM*	?	?	0%
O=S(=O)(NCc1nc2cccnc2n1Cc1ccccc1)c1ccc2c(c1)CCCC2	.	-19%	i	i	.
CCCN1CNc2c(c(=O)[nH]c(=S)n2CCc2ccc(C)cc2)C1	.	.	.	.	5%
COC(=O)CC(=O)CSc1nc2c(cc1C#N)CCC2	-4%	-4%	i	i	1%
SMILES	Mito fusion act	TDP-43 yeast inh	Abeta rescue	FUS yeast rescue	aSyn rescue
Cc1nc2ccccn2c(=O)c1NC(=O)c1ccccc1Cl	.	-12%	i	i	.
COc1ccc2c(c1)c(=O)c(C(=O)c1ccc(F)cc1)cn2CC(=O)Nc1ccc2c(c1)OCO2	.	25%	i	i	.
COc1ccc(NS(=O)(=O)c2cccc(-c3nnc(-c4ccccc4)o3)c2)cc1	13µM*	4%	i	.	7%
COc1cccc(CNC(=O)c2sc3nc[nH]c(=O)c3c2C)c1	.	-6%	i	i	.
c1ccc(CNc2ncnc3scc(-c4cccs4)c23)nc1	-1%	18µM*	i	i	11%
COc1ccccc1CNC(=O)c1cc2cc3ccc(Cl)cc3nc2o1	.	7%	i	i	.
CCOc1ccc(-c2cc(C(=O)NCCc3ccc(C)cc3)c3ccccc3n2)cc1	.	30%	i	i	-1%
COc1ccccc1NC(=O)c1cccc(S(=O)(=O)N2CCCCCC2)c1	.	35µM*	i	i	.
O=C(N1CCC(n2nc(-c3ccccc3)oc2=O)CC1)C1(c2ccc(Cl)cc2)CC1	?	22µM*	.	?	?
Cc1ccnc(Nc2nc(-c3ccc(O)cc3O)cs2)c1	-6%	16µM*	i	i	10%
O=C(c1ccco1)n1nc(NCc2ccccc2)nc1NCc1ccccc1	-5%	10µM*	i	i	-3%
CC1(Cc2ccc(F)cc2)C(=O)Nc2c(Cl)cccc21 (configuration not stated)	.	28µM*	i	i	13µM*
COc1coc(C(O)CN)cc1=O (configuration not stated)	0%	0%[0.397 µM]	i	i	1%
Cc1nc(C)c(-c2ccc(SCc3ccccc3C)nn2)s1	12%	16µM*	i	i	1%
O=C(NCCc1csc(-c2ccc(F)cc2)n1)C(=O)Nc1ccc(Cl)cc1	.	-3%	i	i	.
Cc1nc(-c2ccccc2)sc1C(=O)/C=C/c1ccc(Cl)cc1	2%	18%	i	i	7%
COC(=O)C1=C(C)N(Cc2ccccc2)C(=NCC2CC2)N[C@H]1c1ccc(Br)cc1	-20%	.	.	.	.
CCNC(=O)c1cc2c(c(-c3cccc(-c4cccc(C(=O)N(C)C)c4)c3)n1)[C@@H](CCO)N(S(=O)C(C)(C)C)C2 (some centres not stated)	.	23%	i	?	-8%
COc1cccc(CCNS(=O)(=O)c2c(C)n[nH]c2C)c1	.	.	.	i	.
Cc1cccc(NC(=O)NCc2ccc3c(c2)OCO3)c1	-5%	.	.	.	.
COc1cc2ncnc(Nc3cccc(Cl)c3)c2cc1OC	3.3µM*!	.	.	.	13%
Cc1ccc(NC(=O)CN(C)C(=O)c2cccnc2Nc2cccc(C(F)(F)F)c2)cc1	-24%	20µM*	i	i	-55%
Cc1cccc2sc(NNC(=O)c3ccc(S(=O)(=O)N4CCc5ccccc5C4)cc3)nc12	1%	?	i	i	9%
CC(=O)c1cc(-c2ccc(-c3ccccc3)c(F)c2)c(=O)n2c1CCC2	.	.	.	i	.

Compound activity: PubChem, National Center for Advancing Translational Sciences (NCATS)
